About 83,000 compounds went through this panel and 20% of them were active in at least one assay; those are over-represented in the sample as a whole.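 96-well plates, one dose, 48 hours. Percent growth reported; active if below 10.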 Active and inactive are the calls of the source.
How the values were obtained:
Assay in all cases: NCI-60 one-dose screen, 48 h (100 = growth as untreated, 0 = no growth, -100 = all killed)
Details in all cases: 10 µM unless noted
[1] = system: HT29 colon
[2] = system: SNB-75 CNS
[3] = system: SNB-19 CNS
[4] = system: U251 CNS
[5] = system: PC-3 prostate
[6] = system: SK-MEL-5 melanoma
[7] = system: UACC-62 melanoma
[8] = system: LOX IMVI melanoma
[9] = system: SK-MEL-28 melanoma

Measured: growth

CC(C)N(CCOC(=O)Nc1ccccc1Cl)C(C)C
inactive: [1] 97.1% | [2] 107% | [3] 98.6% | [4] 98.8% | [5] 74% | [6] 97.5% | [7] 96.4% | [8] 101% | [9] 110%

Cc1c2c(cn1Cc1ccccc1)CCc1cn(C)nc1-2
inactive: [1] 98% | [2] 95.9% | [3] 105% | [4] 97.2% | [5] 71.4% | [6] 53.5% | [7] 70.4% | [8] 85.2% | [9] 104%

OC(CBr)c1ccnc2ccccc12 (stereo not drawn)
inactive: [1] 85.1% | [2] 94.8% | [3] 104% | [4] 95.8% | [5] 88.8% | [6] 106% | [7] 95.1% | [8] 96.3% | [9] 109%

COc1ccc(C2CC(c3cnccn3)=NN2)cc1OC (stereo not drawn)
inactive: [1] 84.9% | [2] 118% | [3] 103% | [4] 96.7% | [5] 92% | [6] 100% | [7] 103% | [8] 104% | [9] 121%

CCCCC1COc2cccc3c(SCC(=O)N(C)c4cccc(Cl)c4)cc[n+]1c23 (stereo not drawn)
inactive: [1] 100% | [2] 137% | [3] 98.7% | [5] 106% | [7] 101% | [8] 102% | [9] 106%

NC(=S)N/N=C/C(=O)O
inactive: [1] 80% | [2] 99.2% | [3] 108% | [4] 102% | [5] 70% | [6] 103% | [7] 106% | [8] 93.3% | [9] 111%

O[C@H]1CO[C@H]2[C@@H]1OC[C@@H]2Oc1ccc(Nc2ccnc(Nc3ccc(O[C@H]4CO[C@H]5[C@@H]4OC[C@@H]5O)c(Cl)c3)n2)cc1Cl
inactive: [5] 15.7% | [9] 20.4%
active: [1] 9.26% | [2] -1.57% | [3] 7.59% | [4] 7.71% | [7] -74% | [8] -8.35%

CNC1(C#N)CCN(Cc2ccccc2)CC1
inactive: [1] 102% | [2] 81.5% | [3] 99.8% | [5] 97.6% | [6] 116% | [7] 92.5% | [8] 102% | [9] 136%

COc1cc(-c2ccc(N=Nc3c(O)c(C(=O)Nc4ccccc4OC)cc4ccccc34)c(OC)c2)ccc1N=Nc1c(O)c(C(=O)Nc2ccccc2OC)cc2ccccc12
inactive: [1] 108% | [2] 74.8% | [3] 96% | [4] 94% | [5] 93.4% | [6] 98.9% | [7] 101% | [8] 86.3% | [9] 97.4%

COc1ccc(N=c2nc3sc4cc(Cl)ccc4n3c(N)c2C#N)cc1
inactive: [1] 36.1% | [2] 36.9% | [3] 82% | [4] 79% | [5] 58.5% | [6] 14.9% | [7] 69.3% | [8] 83% | [9] 45.8%

O=C1CSC(c2ccc(O)cc2)N1c1nnc(Cn2cnnc2)o1 (stereo not drawn)
inactive: [1] 55.8% | [2] 53.8% | [3] 97.9% | [4] 110% | [5] 88.7% | [6] 105% | [7] 97.2% | [8] 99.9% | [9] 77.9%

COC(=O)c1ccc2oc(NC(=O)c3ccc(N4CCOCC4)c([N+](=O)[O-])c3)nc2c1
inactive: [1] 95.6% | [2] 79.7% | [3] 92.4% | [5] 89.5% | [6] 104% | [7] 90.6% | [9] 97.4%

COc1ccc(CN2C(=O)/C(=C\c3cc(OC)c(OC)c(OC)c3)c3ccccc32)cc1
active: [1] 0.194% | [2] 8.57% | [4] -73.6% | [6] -25.1% | [7] -8.88% | [8] -76% | [9] -34.9%
inactive: [3] 60.3% | [5] 10.9%

CCN(CC)CCCNC(=O)c1ccc(N)cc1
inactive: [1] 100% | [2] 95.5% | [3] 102% | [4] 101% | [5] 101% | [6] 97.7% | [7] 105% | [8] 103% | [9] 96.8%

NS(=O)(=O)c1cn(-c2ncnc3nc[nH]c23)ccc1=O
inactive: [1] 101% | [2] 75.4% | [3] 97.2% | [4] 102% | [5] 96.1% | [6] 97.6% | [7] 89.7% | [8] 99.9% | [9] 105%

CCCCCCCC/C=C\CCCCCCCC(=O)Oc1cccc2cccnc12
inactive: [1] 137% | [2] 149% | [3] 103% | [4] 91% | [5] 114% | [6] 102% | [7] 99.8% | [8] 79.8% | [9] 176%

CCCCNC(=O)NS(=O)(=O)c1ccc(N2N=C(c3ccc(C)cc3C)CC2c2ccc(N(C)C)cc2)cc1 (stereo not drawn)
inactive: [1] 62% | [2] 75.4% | [3] 75.6% | [4] 37% | [5] 38% | [6] 47% | [7] 54.8% | [8] 52.2% | [9] 45.5%

NC(=O)CC1(O)C=C(Br)C(=O)C(Br)=C1
inactive: [1] 75.8% | [2] 76.4% | [3] 106% | [6] 92.7% | [7] 108% | [8] 86.1% | [9] 21.5%

Cc1ccc(O)c(C(=O)c2ccccc2Cl)c1
inactive: [1] 108% | [2] 79.3% | [3] 109% | [4] 98.5% | [6] 97.6% | [7] 101% | [8] 101% | [9] 105%

C[C@@H]1C(=O)N(C[C@H](Cc2ccccc2)N(Cc2ccccc2)Cc2ccccc2)[C@]1(Cc1ccccc1)C(=O)OC(C)(C)C
inactive: [1] 46.4% | [2] 71.3% | [3] 66.9% | [4] 49.2% | [5] 27.9% | [6] 45.5% | [7] 60.6% | [8] 62.8% | [9] 92%

COc1cc2nc(Nc3ccc(F)cc3)nc(N)c2cc1OC
inactive: [1] 81% | [2] 103% | [3] 92.6% | [4] 94% | [5] 84.1% | [6] 90.5% | [7] 94% | [8] 101% | [9] 105%

O=C1Nc2ccccc2/C1=N/N=C/c1ccsc1
inactive: [1] 112% | [2] 87.8% | [3] 95.5% | [4] 104% | [5] 107% | [6] 101% | [7] 93% | [8] 95.1% | [9] 110%

Cc1c(C(=O)O)nnn1-c1nccs1
inactive: [1] 89.7% | [2] 81.8% | [3] 98.1% | [4] 92.1% | [5] 89.4% | [6] 99.6% | [7] 96.2% | [8] 96.7% | [9] 108%

CC(C)c1ccc(C(=O)OC(=O)c2ccc(C(C)C)cc2)cc1
inactive: [1] 112% | [2] 88.6% | [3] 107% | [5] 86.8% | [6] 116% | [7] 99.4% | [8] 91.5% | [9] 115%

Cc1nc(-c2ccccc2)cc2c(O)c(C(=O)N/N=C/c3ccc(N(C)C)cc3)[nH]c(=O)c12
inactive: [1] 72.9% | [2] 62.2% | [3] 117% | [4] 41.8% | [6] 83.4% | [7] 97.3% | [8] 75.8% | [9] 80.2%

CCOc1ccc(S(=O)(=O)c2ccc(C)cc2)c2c1no[n+]2[O-]
inactive: [1] 52.8% | [2] 54.7% | [3] 87.9% | [4] 80.1% | [5] 82.1% | [6] 72.5% | [7] 78.5% | [8] 87.1% | [9] 104%

From PubChem BioAssay (NCI)
